# SNCA expr inhib: Primary qHTS assay for inhibitors of alpha-synuclein gene (SNCA) expression; Potency, µM (highest dose often 57.2 µM), inactives show top-dose activity change, negative = inhibition, most hits filed as inhibitors; hit rate 0.17% among 140,000; HEK-293 SNCA-luciferase knock-in, luminescence, 24 h; AID 1671194, 2021;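 also: plate controls were DMSO cells for no effect and cell-free wells for full effect; nearly all actives have a fitted effect of over 45% in size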
# hNpr1 antagonist: Natriuretic polypeptide receptor (hNpr1) antagonism - Primary qHTS; Atrial natriuretic peptide receptor 1 (Homo sapiens), P16066; HEK293 hNpr1 GloSensor cGMP, ANP-stimulated luminescence; Potency, µM (titrated, usually from 46.3 µM), without a hit: top-dose activity change, negative = inhibition, most hits filed as inhibitors; hit rate 1.6% among 76,000; AID 1347048, 2019; calls by dose curve; also: % is scaled to controls: 0 for no effect and ±100 for the full control effect; nearly all actives have a fitted effect of over 60% in size
# Target sequence (P16066 whole entry, looked up): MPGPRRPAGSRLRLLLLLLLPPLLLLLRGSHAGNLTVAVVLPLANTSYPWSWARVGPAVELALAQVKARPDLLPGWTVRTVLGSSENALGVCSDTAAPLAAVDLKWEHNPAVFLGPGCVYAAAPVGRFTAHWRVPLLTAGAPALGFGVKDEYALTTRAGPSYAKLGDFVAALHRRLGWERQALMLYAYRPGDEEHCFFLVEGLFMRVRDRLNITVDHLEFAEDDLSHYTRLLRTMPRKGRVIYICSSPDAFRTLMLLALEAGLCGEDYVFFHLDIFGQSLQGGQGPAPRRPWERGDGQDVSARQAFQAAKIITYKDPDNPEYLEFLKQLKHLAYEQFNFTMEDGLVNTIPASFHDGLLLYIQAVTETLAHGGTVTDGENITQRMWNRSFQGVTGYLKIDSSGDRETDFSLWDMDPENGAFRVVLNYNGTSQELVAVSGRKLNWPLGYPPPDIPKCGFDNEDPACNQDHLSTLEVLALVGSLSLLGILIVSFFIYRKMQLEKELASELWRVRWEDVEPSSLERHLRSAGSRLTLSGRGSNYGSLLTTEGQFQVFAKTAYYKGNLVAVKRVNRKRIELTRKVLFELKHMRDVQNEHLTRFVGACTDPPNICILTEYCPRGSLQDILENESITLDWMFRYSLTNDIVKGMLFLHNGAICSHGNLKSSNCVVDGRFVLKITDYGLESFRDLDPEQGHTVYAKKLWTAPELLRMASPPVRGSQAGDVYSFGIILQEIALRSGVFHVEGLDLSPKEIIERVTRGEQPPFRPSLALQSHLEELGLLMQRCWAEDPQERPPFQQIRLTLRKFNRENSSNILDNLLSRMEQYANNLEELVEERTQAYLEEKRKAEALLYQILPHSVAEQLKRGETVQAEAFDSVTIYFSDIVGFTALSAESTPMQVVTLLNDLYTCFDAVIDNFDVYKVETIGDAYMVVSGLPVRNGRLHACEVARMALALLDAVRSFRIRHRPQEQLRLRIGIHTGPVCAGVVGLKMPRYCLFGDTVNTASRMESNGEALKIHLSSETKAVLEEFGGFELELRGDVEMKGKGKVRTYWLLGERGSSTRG
#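 HEK293 cells stably expressing human Npr1 and cGMP GloSensor pGS-40F, loaded 2 h with 2% GloSensor reagent, given compound 30 min at room temperature. Luminescence read before and 20 min after 0.1 nM hNppA.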
# SNCA viab count: GF-AFC viability counterscreen for inhibitors of alpha-synuclein gene (SNCA) expression | Potency, µM (titrated, usually from 57.1 µM), for the others: at the top dose activity change, negative = cytotoxicity, most hits filed as cytotoxic | HEK-293-SNCA-luc viability, GF-AFC fluorescence, 24 h | AID 1671193, 2021 | hit rate 0.12% among 150,000;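 also: 0% = DMSO-treated cells and -100% = medium-only wells without cells; nearly all actives have a fitted effect of over 30% in size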
#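 Cytotoxicity counterscreen: after 24 h compound treatment of genome-edited SNCA-luciferase HEK-293 cells, live-cell protease substrate GF-AFC read by fluorescence after 30 min; activity scaled between DMSO (0%) and medium-only (-100%), curves Hill-fitted.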
# 3T3 cytotox: Cytotoxic Profiling in NIH 3T3 Cell Line of Diverse Libraries Using Quantitative High-Throughput Screening | NIH 3T3 viability, CellTiter-Glo ATP luminescence, 48-72 h | hit rate 4.3% among 94,000 | Potency, µM (highest dose often 96.7 µM), for the others: top-dose activity change, negative = cytotoxicity, hits mostly inhibitors; also: % is scaled to controls: 0 for no effect and ±100 for the full control effect; nearly all actives have a fitted effect of over 55% in size
#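 Luminescent ATP readout (CellTiter-Glo, 10 min RT) after 48 or 72 hr compound exposure of NIH 3T3 cells seeded at 400 cells/well in 1536-well format; quantitative HTS.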
# FLuc inh-1: Firefly luciferase inhibition profiling of diverse chemical library using quantitative high-throughput screening; Potency, µM (doses to about 115 µM), hits mostly inhibitors; Luciferin 4-monooxygenase (Photinus pyralis), P08659; hit rate 2.5% among 76,000; AID 1347043, 2019; purified P. pyralis luciferase, luminescence, biochemical; also: % is scaled to controls: 0 for no effect and ±100 for the full control effect; nearly all actives have a fitted effect of over 65% in size
#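 Cell-free enzyme assay, 10nM P. pyralis luciferase, luciferin and ATP each at 10uM. Inhibition profiled over a 6-point titration, read as luminescence.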
# HEK293 tox: Cytotoxic Profiling in HEK 293 Cell Line of Diverse Libraries Using Quantitative High-Throughput Screening; HEK 293 viability, ATP luminescence (CellTiter-Glo), 48-72 h; Potency, µM (highest dose often 115 µM), without a hit: top-dose activity change, negative = cytotoxicity, most hits filed as inhibitors; AID 1345083, 2018; hit rate 6.6% among 94,000; also: % is scaled to controls: 0 for no effect and ±100 for the full control effect; nearly all actives have a fitted effect of over 60% in size
#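 Pintool-delivered compounds were incubated with HEK 293 cells (250 cells/well) at 37 degree Celsius for 48 or 72 hr. ATP-dependent luminescence (CellTiter-Glo) then reported remaining viable cells.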
# FLuc SDR -ATP: Firefly luciferase (FLuc-C-HiBiT) SDR gain of signal screen - without ATP; shares compounds with FLuc inh-1; Purified FLuc-C-HiBiT, Nano-Glo HiBiT luminescence, no ATP; Potency, µM (titrated, usually from 32.7 µM), for the others: at the highest dose activation (signal gain), actives largely listed as activators; hit rate 7.8% among 1,300; AID 1963318, 2024; also: nearly all actives have a fitted effect of over 55% in size
# FLuc SDR ATP: Firefly luciferase (FLuc-C-HiBiT) SDR gain of signal screen - plus ATP | purified FLuc-C-HiBiT + ATP, HiBiT complementation luminescence | Potency, µM (series often up to 32.7 µM), for the others: at the top dose activation (gain of signal), actives largely listed as activators | shares compounds with FLuc inh-1 | AID 1963319, 2024 | hit rate 8.7% among 1,300;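 also: signal reports ligand binding via conformational change of the enzyme rather than luciferase catalysis; % of control where 0% means no effect; nearly all actives have a fitted effect of over 55% in size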
# FLuc inh-2: Firefly luciferase (FLuc-C-HiBiT) enzymatic inhibition screen - Functional assay | shares compounds with FLuc inh-1 | purified FLuc-C-HiBiT enzyme, luciferin luminescence | Potency, µM (doses to about 32.7 µM), for the others: at the highest dose activity change, negative = inhibition, usual class: inhibitors | hit rate 42% among 1,300; also: % is scaled to controls: 0 for no effect and ±100 for the full control effect; nearly all actives have a fitted effect of over 70% in size
# * = called active by the depositor; i = inactive; ? = inconclusive; . = no result given; [ ] = another dose, or the depositor's remark. This is a sample that favours compounds with a hit; in the whole collection about 7.2% have one here. Unless noted, calls follow the shape of the dose curve; as a rule, active = well fitted curve in the direction sought with a large enough effect; inconclusive = small, poorly fitted or top-dose-only effect, or another doubt; inactive = no such curve, though single readings can be large; an effect the other way counts as inactive or inconclusive. Potency is read from the fitted curve at half-maximal effect.
SMILES,SNCA expr inhib,hNpr1 antagonist,SNCA viab count,3T3 cytotox,FLuc inh-1,HEK293 tox,FLuc SDR -ATP,FLuc SDR ATP,FLuc inh-2
COc1ccc(/C=C/c2ccc3c(c2)C(=O)N2CC[C@H](NC(=O)COCC(=O)O)[C@H]2C(=O)N3)cc1,-19.9%,-2.3%,-1.7%,?,7.94µM*,?,?,?,9.89µM*
Cc1cc(-c2cnc3n[nH]c(-c4ccccc4)c3n2)ccn1,?,-18.3%[70.6 µM],2.6%[87.6 µM],?,i,?,.,.,.
CCC(=O)N1CCN(c2nc3c(s2)CC(C(=O)O)CC3)CC1 (configuration not stated),141.4%,0.7%,2.4%,?,12.6µM*,-4.4%,10.8%,?,?
N#Cc1ccccc1CN1CCCCC1c1nc(CCOCC2CCCC2)no1 (configuration not stated),-17.3%,-0.3%,-0.3%[12.5 µM],?,i,?,.,.,.
CCNC(=O)N[C@@H]1C=C[C@@H](c2c(C)nn(-c3ccc(F)cc3)c2C)C1,-21.5%[87.6 µM],20µM*,-7.4%[87.6 µM],?,6.31µM*,89.1µM*,26.4%[49.3 µM],?,?
CNC(=O)c1cc(C)nc2onc(C3CCCN(C(=O)Cc4cccc(Cl)c4)C3)c12 (configuration not stated),.,.,.,-21.6%,.,-7.3%,.,.,.
CCc1noc(-c2nc(-c3ccc4c(c3)OCO4)no2)n1,36.2%,-25.9%,5.6%,-19.2%,10µM*,?,25.4%,19.4%,?
COc1ccccc1CNC(=O)c1ccc2nc(N3CCCCC3)sc2c1,78.9%,.,5.6%,.,.,.,14.8%,11.6%,-13.5%
Cc1cc(F)ccc1NC(=O)c1csc2c1CCC(C)C2 (configuration not stated),18.7%,.,-7.8%,.,.,.,25.7%,19.6%,?
O=C(NCc1ccc2c(c1)OCO2)C1CCN(C(=O)c2ncn3c2COC(c2ccccc2)C3)CC1 (configuration not stated),52.9%,-24.2%,17.1%,i,7.94µM*,14.2%,15.9%,?,7µM*
Cn1c(C(=O)Nc2ccc3c(c2)OCO3)cc2c1CCN(Cc1cccc(F)c1)C2,101.3%,-1.4%,-6.4%,?,10µM*,?,12.5%,11.5%,-18.6%
CC(C)(C)CN1CCNc2cc(Nc3cccnc3)ncc2C1,-30.5%[87.6 µM],-0.9%[70.6 µM],-25.8%[87.6 µM],?,1.58µM*,-39.1%[172 µM],?,?,6.4µM*
O=C(Nc1cccc(F)c1)C1CCN(C(=O)c2ncn3c2COC(c2ccccc2)C3)CC1 (configuration not stated),57.4%,?,4.5%,-0.7%,1µM*,6.2%,9.9%,0.989µM*,0.881µM*
COc1cccc(-n2nnnc2N2CCN(C(=O)Nc3ccc(C)c(F)c3)CC2)c1,-9.6%,.,-4.5%,-21.5%,.,-2.7%,.,.,.
CNC(=O)CCn1ncc2cc(OCc3ccccc3-c3cccc(NC(C)=O)c3)ccc21,-27.6%,-19.2%,-5.9%,?,8.91µM*,?,26.7%,?,3.13µM*
COCCN1C(=O)c2cccn2CC1CNC(=O)c1cccc2nccnc12 (configuration not stated),10.4%,1.0%,2.1%,-4.9%,i,-5.6%,.,.,.
Cc1nnc(SCc2ccccc2)c2cc3sccc3n12,262.1%,.,?,.,.,.,16.0%,9.8%,?
O=C(NCc1ccccn1)c1ccc2nnc(-c3ccoc3)n2c1,-10.7%[87.6 µM],.,6.0%[87.6 µM],-30.7%[138 µM],.,i,.,.,.
CN1CC(=O)N(C2CCCC2)Cc2c1ncnc2N1CCOCC1,3.3%[87.6 µM],0.3%[70.6 µM],2.6%[87.6 µM],-4.8%[138 µM],i,2.7%[172 µM],11.8%[49.3 µM],8.3%[49.3 µM],2.4%[49.3 µM]
O=C(NCCc1ccccc1F)c1nc2sccn2c1Br,-34.3%,?,-6.7%,?,1.58µM*,?,24.0%,?,7µM*
COc1ccc(-n2nc3ccc(NC(=O)c4c(OC)cccc4OC)cc3n2)cc1,87.3%,.,-13.2%,.,.,.,16.2%,11.7%,-16.2%
O=C(Nc1ccccc1)c1cnc(-c2ccc(F)cc2)nc1-c1ccncc1,47.3%,-22.2%,-9.5%,?,i,14.7%,.,.,.
CC(=O)Nc1ccc2c(c1)CCC(=O)N2CC(C)C,?,0.0%,7.9%,-5.4%,i,3.3%,.,.,.
COc1ccc(-c2ccc3c(c2)C(=O)N2CC[C@H](NC(=O)c4cccc(F)c4)[C@H]2C(=O)N3)cc1,69.7%,-2.9%,-1.5%,?,11.2µM*,?,16.6%,11.3%,?
CC(C)(Oc1nn(CC2CC2)c2ccc(CN3CCCC3)cc12)C(=O)NC1CCOCC1,.,.,.,.,.,.,12.4%[49.3 µM],10.4%[49.3 µM],-2.6%[49.3 µM]
SMILES,SNCA expr inhib,hNpr1 antagonist,SNCA viab count,3T3 cytotox,FLuc inh-1,HEK293 tox,FLuc SDR -ATP,FLuc SDR ATP,FLuc inh-2
CN1CCOc2nc(-c3ccc(Oc4ccccc4)cc3)ncc2C1=O,6.5%[87.6 µM],25.1µM*,-19.8%[87.6 µM],?,4.47µM*,?,21.0%[49.3 µM],18.7%[49.3 µM],?
COc1cc(C(=O)NC2CCCN(c3cc(-c4ccc(F)cc4)[nH]n3)C2)cc(OC)c1OC (configuration not stated),8.3%,-10.2%,-17.8%,?,12.6µM*,?,22.9%,10.5%,?
COCCNC(=O)c1ccc(OC2CCN(Cc3ccc(C)s3)CC2)c(Cl)c1,-1.2%,1.6%,0.8%,?,i,?,.,.,.
CC(C)c1nc2c(c(-c3ccc(Cl)cc3)n1)CN([S+](=O)([O-])c1cccc(C(F)(F)F)c1)CC2,-19.0%,1.1%,-3.9%,0.2%,i,-2.6%,.,.,.
COCCOc1nc(N)c2[nH]c(=O)n(Cc3ccc(C(=O)O)cc3)c2n1,.,.,.,.,.,.,12.1%[11.8 µM],7.0%[11.8 µM],-1.2%[11.8 µM]
COc1ccc(-c2noc([C@@H]3C[C@H](NCc4ccccn4)CN3C)n2)cc1,67.7%[87.6 µM],?,-23.1%[87.6 µM],?,12.6µM*,100µM*,17.7%[49.3 µM],14.6%[49.3 µM],?

# Compound activity: PubChem BioAssay, National Center for Advancing Translational Sciences (NCATS)
